The supplement of paper PMC10849652
About 8,800 targets were measured; listed, in parts, are those with a hit and a random draw of the rest. About 0.5% of all pairs of compound and target were hits. Values without a mark were called inactive.

How the values were obtained:
Experiment in all cases: log2 fold change, soluble protein after heating vs DMSO (PISA); higher = thermal stabilisation; K562 lysate, 10 uM; active = over 0.2 and 3.5 SD of the protein, either way, in both replicates (recomputed)
[1] = compound: C=CC(=O)N1CCC[C@@H](n2nc(-c3ccc(Oc4ccccc4)cc3)c3c(N)ncnc32)C1 [ibrutinib]
Summary of the method: (§1)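 K562 pellets were dounce-homogenised in PBS pH 7.4 with 1 mM MgCl2, and the crude extract at 1 mg/mL protein was treated with 10 μM compound for 30 min. Aliquots were heated for 3 min across 48°C-58°C, pooled, and brought to 0.5% NP-40 at 4°C; soluble protein was the supernatant after 21,000xg for 90 min. Soluble protein was quantified by TMTpro 16plex LC-MS/MS with channel sums equalised, and reported as log2 fold change in thermal stability against DMSO controls, with values from duplicates.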

[2] = compound: CC(C)(C)Cn1c(N)nc2ccc(-c3[nH]c(C(C)(C)C)nc3-c3ccc(F)cc3)nc21 [ralimetinib]
Summary of the method: as §1

[3] = compound: CC(C)(O)CC(=O)NCCn1ccc2ncnc(Nc3ccc(Oc4cccc(C(F)(F)F)c4)c(Cl)c3)c21
Summary of the method: as §1

[4] = compound: CC(C)C1=C2N=C(C=C(N2N=C1)NCC3=CC=CC=C3)NCCCCCCN
Summary of the method: as §1

[5] = compound: CC1=C(C2=C(C=C1)C(=O)C3=CC=CC=C3N2CCCN)C
Summary of the method: as §1

[6] = compound: CC1=C(C=C(C=C1)NC(=O)C2=CC(=CC=C2)C(C)(C)C#N)NC3=CC4=C(C=C3)N=CN(C4=O)C
Summary of the method: as §1

[7] = compound: CC1=C(C=C(C=C1)NC(=O)C2=CC(=CC=C2)N(C)C)NC(=O)C3=CC=C(C=C3)O
Summary of the method: as §1

[8] = compound: CCN(CCCOc1ccc2c(Nc3cc(CC(=O)Nc4cccc(F)c4)[nH]n3)ncnc2c1)CCOP(=O)(O)O [barasertib]
Summary of the method: as §1

[9] = compound: CC[C@@H]1C(=O)N(C)c2cnc(Nc3ccc(C(=O)NC4CCN(C)CC4)cc3OC)nc2N1C1CCCC1
Summary of the method: as §1

[10] = compound: CCn1c(C(=O)N(C2CC2)C2CC2)cc2c3c(ncn3C)c(Nc3cc(C)n(C)n3)nc21
Summary of the method: as §1

[11] = compound: CCn1cc(-c2ccnc3[nH]c(-c4cccc(CN(C)C)c4)cc23)c(-c2ccc(NC(=O)N(C)C)cc2)n1
Summary of the method: as §1

[12] = compound: CN1CCC(CNc2ccc3ncc(-c4cccc(OC(F)(F)F)c4)n3n2)CC1
Summary of the method: as §1

[13] = compound: CN1CCN(CCOc2cc(OC3CCOCC3)c3c(Nc4c(Cl)ccc5c4OCO5)ncnc3c2)CC1 [saracatinib]
Summary of the method: as §1

[14] = compound: CN1CCN(c2nc(C3=C(c4c[nH]c5ccccc45)C(=O)NC3=O)c3ccccc3n2)CC1 [sotrastaurin]
Summary of the method: as §1

[15] = compound: CC(=O)c1cnc2ccc(-c3cc(Cl)c(O)c(Cl)c3)nc2c1N[C@H]1CC[C@H](CN(C)C)CC1
Summary of the method: as §1

[16] = compound: CC1=C(C(CC(=O)N1)C2=CC=C(C=C2)C(F)(F)F)C(=O)NC3=C(C=C4C(=C3)C=NN4)F
Summary of the method: as §1

[17] = compound: CC1=CC=C(C=C1)SC2=C3C=C(SC3=CN=C2)C(=O)N
Summary of the method: as §1

[18] = compound: CCCS(=O)(=O)Nc1ccc(F)c(C(=O)c2c[nH]c3ncc(-c4ccc(Cl)cc4)cc23)c1F [vemurafenib]
Summary of the method: as §1

[19] = compound: CCCS(=O)(=O)Nc1ccc(F)c(C(=O)c2c[nH]c3ncc(Cl)cc23)c1F
Summary of the method: as §1

[20] = compound: CC[C@@H]1C(=O)N(C)c2cnc(Nc3ccc(C(=O)N[C@H]4CC[C@H](N5CCN(CC6CC6)CC5)CC4)cc3OC)nc2N1C(C)C [volasertib]
Summary of the method: as §1

Sequence of UniProt A1L020 (A1L020 whole entry, looked up): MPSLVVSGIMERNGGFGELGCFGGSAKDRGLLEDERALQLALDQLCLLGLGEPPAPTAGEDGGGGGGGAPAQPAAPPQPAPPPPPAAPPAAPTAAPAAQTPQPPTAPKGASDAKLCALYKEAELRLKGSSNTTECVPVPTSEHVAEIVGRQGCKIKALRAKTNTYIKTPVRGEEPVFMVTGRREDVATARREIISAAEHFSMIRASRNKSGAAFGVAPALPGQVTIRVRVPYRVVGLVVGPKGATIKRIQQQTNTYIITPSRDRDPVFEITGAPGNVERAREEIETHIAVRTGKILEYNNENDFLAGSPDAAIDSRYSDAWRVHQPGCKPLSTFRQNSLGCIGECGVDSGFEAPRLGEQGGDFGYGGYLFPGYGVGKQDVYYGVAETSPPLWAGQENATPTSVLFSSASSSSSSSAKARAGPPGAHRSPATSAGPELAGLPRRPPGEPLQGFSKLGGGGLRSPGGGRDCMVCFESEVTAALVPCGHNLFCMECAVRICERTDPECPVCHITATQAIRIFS
Sequence of UniProt Q07866 (Q07866 whole entry, looked up): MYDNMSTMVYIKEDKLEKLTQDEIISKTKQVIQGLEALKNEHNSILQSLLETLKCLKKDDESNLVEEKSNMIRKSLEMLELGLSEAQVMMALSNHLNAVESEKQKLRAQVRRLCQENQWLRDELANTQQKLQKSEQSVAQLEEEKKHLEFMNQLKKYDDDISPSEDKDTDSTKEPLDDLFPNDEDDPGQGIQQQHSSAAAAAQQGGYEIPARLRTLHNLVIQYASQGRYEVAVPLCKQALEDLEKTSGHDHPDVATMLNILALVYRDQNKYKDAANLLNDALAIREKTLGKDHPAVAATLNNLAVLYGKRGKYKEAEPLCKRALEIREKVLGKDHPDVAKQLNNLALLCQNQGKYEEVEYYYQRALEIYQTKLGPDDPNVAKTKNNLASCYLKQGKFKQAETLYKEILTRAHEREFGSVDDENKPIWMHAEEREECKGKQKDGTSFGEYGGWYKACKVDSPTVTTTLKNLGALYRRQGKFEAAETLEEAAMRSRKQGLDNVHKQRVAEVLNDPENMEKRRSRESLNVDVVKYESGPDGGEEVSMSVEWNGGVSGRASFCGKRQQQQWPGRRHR
Sequence of UniProt Q13164 (Q13164 whole entry, looked up): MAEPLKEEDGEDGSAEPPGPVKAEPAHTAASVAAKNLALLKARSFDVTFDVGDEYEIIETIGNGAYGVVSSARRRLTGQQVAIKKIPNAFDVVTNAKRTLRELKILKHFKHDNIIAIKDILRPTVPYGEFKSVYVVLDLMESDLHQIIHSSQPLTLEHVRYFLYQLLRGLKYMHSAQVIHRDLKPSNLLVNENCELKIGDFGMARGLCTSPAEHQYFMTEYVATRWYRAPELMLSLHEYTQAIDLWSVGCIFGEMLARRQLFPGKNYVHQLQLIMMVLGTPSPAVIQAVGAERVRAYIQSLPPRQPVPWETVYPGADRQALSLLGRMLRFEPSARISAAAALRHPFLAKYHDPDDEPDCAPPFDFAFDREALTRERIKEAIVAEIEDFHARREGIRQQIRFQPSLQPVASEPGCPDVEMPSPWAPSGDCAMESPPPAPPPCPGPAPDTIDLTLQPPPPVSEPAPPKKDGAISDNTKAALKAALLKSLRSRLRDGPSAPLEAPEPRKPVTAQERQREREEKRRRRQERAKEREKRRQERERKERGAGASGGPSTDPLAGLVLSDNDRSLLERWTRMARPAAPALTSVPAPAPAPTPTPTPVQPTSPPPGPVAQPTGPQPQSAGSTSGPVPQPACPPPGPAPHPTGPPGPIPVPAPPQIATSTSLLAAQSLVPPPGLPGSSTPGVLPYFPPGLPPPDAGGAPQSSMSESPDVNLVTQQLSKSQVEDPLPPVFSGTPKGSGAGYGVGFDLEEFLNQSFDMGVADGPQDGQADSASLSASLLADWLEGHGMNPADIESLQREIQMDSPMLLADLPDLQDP
Sequence of UniProt P07948 (P07948 whole entry, looked up): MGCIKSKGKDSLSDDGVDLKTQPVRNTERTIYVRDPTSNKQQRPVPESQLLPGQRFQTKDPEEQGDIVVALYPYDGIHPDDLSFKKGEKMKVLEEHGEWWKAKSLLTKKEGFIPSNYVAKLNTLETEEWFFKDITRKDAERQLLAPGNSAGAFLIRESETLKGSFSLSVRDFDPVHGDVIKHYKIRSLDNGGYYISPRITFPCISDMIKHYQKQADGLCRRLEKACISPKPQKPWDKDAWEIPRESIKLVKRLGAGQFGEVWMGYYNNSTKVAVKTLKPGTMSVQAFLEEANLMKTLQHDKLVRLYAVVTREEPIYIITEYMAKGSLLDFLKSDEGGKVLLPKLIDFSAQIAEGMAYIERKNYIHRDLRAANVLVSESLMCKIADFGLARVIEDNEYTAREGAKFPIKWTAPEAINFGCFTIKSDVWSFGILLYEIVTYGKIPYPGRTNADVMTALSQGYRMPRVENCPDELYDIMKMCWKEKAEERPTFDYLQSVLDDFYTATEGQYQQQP
Sequence of UniProt P83369 (P83369 whole entry, looked up): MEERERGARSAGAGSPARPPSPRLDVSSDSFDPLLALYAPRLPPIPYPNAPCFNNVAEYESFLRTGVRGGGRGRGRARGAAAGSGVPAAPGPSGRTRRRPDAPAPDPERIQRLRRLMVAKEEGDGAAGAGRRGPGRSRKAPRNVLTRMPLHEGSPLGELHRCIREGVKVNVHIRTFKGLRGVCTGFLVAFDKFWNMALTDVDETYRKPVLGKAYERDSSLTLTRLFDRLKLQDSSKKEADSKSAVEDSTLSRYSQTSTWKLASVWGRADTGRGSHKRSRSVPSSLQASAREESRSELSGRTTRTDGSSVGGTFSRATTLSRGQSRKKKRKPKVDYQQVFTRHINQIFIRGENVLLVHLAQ
Sequence of UniProt Q9ULI4 (Q9ULI4 whole entry, looked up): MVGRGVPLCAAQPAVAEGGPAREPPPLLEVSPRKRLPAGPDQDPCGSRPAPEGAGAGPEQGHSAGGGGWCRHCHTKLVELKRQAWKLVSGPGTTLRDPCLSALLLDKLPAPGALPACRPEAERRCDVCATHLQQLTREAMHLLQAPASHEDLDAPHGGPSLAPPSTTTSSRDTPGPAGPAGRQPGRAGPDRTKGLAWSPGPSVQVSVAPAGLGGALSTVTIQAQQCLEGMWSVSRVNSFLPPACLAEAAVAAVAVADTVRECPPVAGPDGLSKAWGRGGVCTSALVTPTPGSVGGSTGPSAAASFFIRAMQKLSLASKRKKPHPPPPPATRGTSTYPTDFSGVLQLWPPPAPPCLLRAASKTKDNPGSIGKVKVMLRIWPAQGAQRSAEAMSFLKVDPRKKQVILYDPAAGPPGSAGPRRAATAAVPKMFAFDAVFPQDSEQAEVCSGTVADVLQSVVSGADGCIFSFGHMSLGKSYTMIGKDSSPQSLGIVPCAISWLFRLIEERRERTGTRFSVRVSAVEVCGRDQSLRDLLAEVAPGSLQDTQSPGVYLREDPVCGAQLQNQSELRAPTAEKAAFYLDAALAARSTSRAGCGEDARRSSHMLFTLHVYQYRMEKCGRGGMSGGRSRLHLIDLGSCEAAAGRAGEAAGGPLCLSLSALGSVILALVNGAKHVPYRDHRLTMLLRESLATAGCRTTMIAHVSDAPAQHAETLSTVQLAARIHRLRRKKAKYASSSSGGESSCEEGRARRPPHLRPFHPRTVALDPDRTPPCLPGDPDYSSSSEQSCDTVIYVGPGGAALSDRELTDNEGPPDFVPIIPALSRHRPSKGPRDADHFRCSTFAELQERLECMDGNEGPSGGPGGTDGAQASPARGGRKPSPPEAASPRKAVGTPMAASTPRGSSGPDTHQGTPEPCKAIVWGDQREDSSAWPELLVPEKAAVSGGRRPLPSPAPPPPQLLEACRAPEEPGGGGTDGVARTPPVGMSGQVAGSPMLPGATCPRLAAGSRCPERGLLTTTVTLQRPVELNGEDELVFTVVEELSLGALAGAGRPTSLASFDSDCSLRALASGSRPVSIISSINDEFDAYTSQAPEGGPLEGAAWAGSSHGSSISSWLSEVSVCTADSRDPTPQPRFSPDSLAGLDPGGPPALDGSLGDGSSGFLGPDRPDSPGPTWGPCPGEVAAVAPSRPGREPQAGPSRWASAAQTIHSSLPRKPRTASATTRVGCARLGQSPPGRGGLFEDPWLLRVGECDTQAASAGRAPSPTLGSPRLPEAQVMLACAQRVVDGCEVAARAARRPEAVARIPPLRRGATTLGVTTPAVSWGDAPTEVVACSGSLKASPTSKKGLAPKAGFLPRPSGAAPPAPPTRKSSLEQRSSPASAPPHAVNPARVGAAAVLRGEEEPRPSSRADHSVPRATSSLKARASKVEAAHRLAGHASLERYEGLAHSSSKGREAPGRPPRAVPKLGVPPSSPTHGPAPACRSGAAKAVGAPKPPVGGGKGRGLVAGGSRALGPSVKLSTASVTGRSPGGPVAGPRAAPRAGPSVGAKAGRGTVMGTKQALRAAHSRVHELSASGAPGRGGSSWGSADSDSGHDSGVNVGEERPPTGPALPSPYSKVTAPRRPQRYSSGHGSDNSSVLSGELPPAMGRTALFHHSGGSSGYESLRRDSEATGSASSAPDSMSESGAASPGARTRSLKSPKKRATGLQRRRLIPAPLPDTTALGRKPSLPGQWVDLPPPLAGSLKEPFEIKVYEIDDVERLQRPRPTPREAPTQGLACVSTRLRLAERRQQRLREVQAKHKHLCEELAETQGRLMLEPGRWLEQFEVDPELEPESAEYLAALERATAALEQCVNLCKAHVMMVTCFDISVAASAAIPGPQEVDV
Sequence of UniProt Q16553 (Q16553 whole entry, looked up): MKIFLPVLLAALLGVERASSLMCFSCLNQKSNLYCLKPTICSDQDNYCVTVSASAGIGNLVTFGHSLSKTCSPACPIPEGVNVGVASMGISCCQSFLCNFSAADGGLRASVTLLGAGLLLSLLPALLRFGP
Sequence of UniProt P01116 (P01116 whole entry, looked up): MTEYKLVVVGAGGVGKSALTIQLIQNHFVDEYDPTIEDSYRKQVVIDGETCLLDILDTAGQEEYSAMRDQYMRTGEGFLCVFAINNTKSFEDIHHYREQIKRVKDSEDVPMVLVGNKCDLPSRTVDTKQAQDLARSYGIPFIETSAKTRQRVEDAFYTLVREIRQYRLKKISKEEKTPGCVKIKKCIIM

| Target | log2 fold change [1] | log2 fold change [2] | log2 fold change [3] | log2 fold change [4] | log2 fold change [5] | log2 fold change [6] | log2 fold change [7] | log2 fold change [8] | log2 fold change [9] | log2 fold change [10] | log2 fold change [11] | log2 fold change [12] | log2 fold change [13] | log2 fold change [14] | log2 fold change [15] | log2 fold change [16] | log2 fold change [17] | log2 fold change [18] | log2 fold change [19] | log2 fold change [20] |
| --- | --- | --- | --- | --- | --- | --- | --- | --- | --- | --- | --- | --- | --- | --- | --- | --- | --- | --- | --- | --- |
| MEGF8 (UniProt Q7Z7M0) | 0 | -0.019 | -0.124 | -0.057 | 0.091 | 0.079 | 0.154 | 0.049 | 0.076 | -0.048 | 0.124 | 0.028 | 0.283 | -0.003 | – | – | – | – | – | – |
| KIF3C (UniProt O14782) | – | -0.038 | -0.032 | -0.015 | -0.116 | -0.007 | 0.023 | – | -0.296 | 0.018 | -0.138 | -0.037 | 0.02 | -0.022 | -0.041 | 0.03 | 0.044 | 0.565 | -0.213 | 0.186 |
| LRPPRC (UniProt H7C3W8) | – | – | – | – | – | – | – | – | – | – | – | – | – | – | – | – | – | 0.566 | – | – |
| KIF18B (UniProt Q86Y91) | – | – | – | – | -0.022 | 0 | – | – | 0.221 | – | – | – | 0.04 | 0.106 | -0.157 | – | -0.121 | – | 0.017 | -0.046 |
| KMT2B (UniProt Q9UMN6) | – | – | – | 0.53 | -0.135 | -0.072 | – | – | -0.1 | – | – | – | 0.081 | -0.206 | – | – | – | – | – | – |
| MAPKAP1 (UniProt Q9BPZ7) | – | -0.019 | 0 | -0.031 | 0.061 | 0.007 | -0.034 | – | 0.031 | 0.005 | – | – | 0.057 | -0.045 | – | -0.103 | – | – | – | – |
| MEX3A (UniProt A1L020) | – | -0.21 | -0.123 | – | 0.003 | – | -0.162 | – | – | 0.191 | – | – | 0.055 | – | – | -0.076 | – | -0.094 | – | – |
| LRIF1 (UniProt Q5T3J3) | – | -0.09 | -0.055 | 0.089 | -0.044 | -0.031 | 0.046 | – | -0.009 | 0.006 | 0.105 | 0.044 | 0.046 | 0.001 | -0.088 | -0.143 | -0.197 | 0.213 | -0.005 | 0.042 |
| KRI1 (UniProt Q8N9T8) | -0.023 | 0.047 | -0.018 | 0.043 | -0.069 | 0.02 | 0.046 | -0.03 | 0.005 | 0.021 | -0.005 | -0.014 | 0 | 0.008 | – | 0.074 | – | -0.079 | – | – |
| KIFC3 isoform 6 (UniProt Q9BVG8) | 0 | – | – | 0.097 | -0.231 | 0.193 | – | 0.025 | 0.409 | – | 0.284 | 0.256 | 0.005 | 0.028 | – | – | – | 0.052 | – | – |
| MMS22L (UniProt Q6ZRQ5) | -0.025 | – | – | -0.085 | -0.042 | -0.049 | – | 0.083 | -0.182 | – | 0.077 | -0.083 | 0.092 | 0.012 | 0.049 | 0.007 | 0.007 | -0.044 | 0.013 | -0.119 |
| MBTPS1 (UniProt Q14703) | -0.243 | 0.056 | -0.045 | -0.029 | -0.041 | 0.008 | 0.048 | 0.199 | 0.034 | 0.003 | 0.211 | -0.185 | -0.031 | -0.014 | – | – | – | 0.247 | – | – |
| KIF26A (UniProt Q9ULI4) | -0.022 | -0.125 | 0.084 | 0.008 | 0.007 | 0.033 | -0.048 | 0 | 0.08 | -0.01 | -0.076 | -0.005 | -0.067 | -0.033 | – | -0.02 | – | 0.135 | – | – |
| KIF2A isoform 2 (UniProt O00139) | – | – | – | – | – | – | – | – | – | – | 0.129 | 0.316 | – | – | – | – | – | – | – | – |
| MAPK7 (UniProt Q13164) | – | – | – | 0.025 | – | -0.034 | – | – | 0.072 | – | -0.084 | -0.101 | – | -0.031 | 0.388 (active) | – | -0.013 | – | 0.024 | -0.056 |
| LYN isoform 2 (UniProt P07948) | – | -0.104 | 0.106 | -0.061 | -0.226 | 0.333 | -0.008 | – | -0.077 | -0.075 | -0.031 | 0.024 | 0.353 | 0.074 | – | -0.432 | – | – | – | – |
| KRAS isoform 2 (UniProt P01116) | – | 0.071 | -0.078 | -0.05 | -0.011 | -0.025 | 0.004 | – | 0.156 | 0.077 | – | – | -0.06 | -0.013 | 0.05 | – | 0.059 | – | 0.019 | -0.125 |
| MOCS3 (UniProt O95396) | 0.045 | -0.016 | -0.014 | -0.018 | -0.04 | 0.079 | 0.001 | -0.018 | -0.038 | 0.037 | -0.273 | 0.264 | 0.06 | 0.11 | – | 0.056 | – | -0.12 | – | – |
| MAPK12 (UniProt P53778) | 0.049 | -0.001 | -0.029 | -0.027 | 0.08 | 0.002 | -0.012 | -0.033 | 0.105 | -0.029 | 0.974 (active) | -0.169 | 0.023 | – | – | 0.074 | – | 0.084 | – | – |
| MRC2 (UniProt Q9UBG0) | – | – | – | -0.015 | 0.03 | 0.133 | – | – | 0.205 | – | 0.053 | 0.124 | 0.301 | -0.054 | – | 0.002 | – | – | – | – |
| LRRIQ1 (UniProt Q96JM4) | – | -0.041 | 0.019 | – | – | 0.671 (active) | 0.047 | – | – | -0.015 | – | – | – | 0.027 | -0.036 | – | -0.069 | -0.023 | 0.02 | 0.015 |
| MRPL22 (UniProt Q9NWU5) | – | 0.018 | -0.033 | 0.058 | – | -0.017 | 0.051 | – | – | -0.069 | -0.006 | -0.045 | – | -0.013 | 0.001 | 0.001 | 0.069 | – | 0.001 | -0.002 |
| LY6E (UniProt Q16553) | -0.032 | – | – | – | – | – | – | -0.02 | -0.055 | – | -1.86 (active) | 0.533 | – | – | 0.028 | -0.027 | -0.042 | 0.068 | 0.026 | 0.022 |
| KLC1 isoform 10 (UniProt Q07866) | 0.235 | – | – | -0.129 | – | – | – | 0.238 | 0.152 | – | – | – | – | – | – | – | – | – | – | – |
| MAP3K4 isoform 2 (UniProt Q9Y6R4) | – | – | – | – | – | -0.005 | – | – | – | – | – | – | – | -0.004 | – | – | – | – | – | – |
| LSM11 (UniProt P83369) | – | – | – | 0.004 | -0.198 | -0.161 | – | – | 0.06 | – | 0.115 | 0.212 | 0.076 | -0.085 | – | – | – | 0.077 | – | – |
| LGALS3BP (UniProt Q08380) | – | – | – | 0 | 0.453 | -0.009 | – | – | 0.036 | – | 0.168 | 0 | 0.219 | -0.067 | 0.061 | 1.31 | 0 | -0.196 | 0.01 | 0.044 |
